The whole screen tested about 66,000 compounds, of which about 960 (1.5%) showed an effect of 50% or more. This excerpt belongs to a sample that is enriched for strong results.

The assay concerns Trypanosoma brucei. The experiment in a line: Trypanosoma brucei 72 hour study. In kind it is functional, organism-based. On the set-up: scale not given: in the data most compounds retested in dose-response had high values.

Regarding `CC(=O)Nc1nc2c(s1)C1(CCN(C)CC1)Nc1ccccc1S2`, where the note is “30.3 µM, […]”, the “Percent Effect” value worked out at 83.23%.
Same read-out and setting: the figure for `CC(=O)Nc1nc2c(s1)C1(CCCC1)Nc1ccccc1S2` is -6.174%.
On to `O=c1c(CN2CCOCC2)coc(O)c1CN1CCOCC1`, for which the “Percent Effect” value (30 µM, 30.03 µM) is recorded as -17.25%.
In the case of `CN1CCN(c2ncc3c(=O)n(-c4cccc(F)c4)c(=O)[nH]c3n2)CC1`, under “30 µM, 30.03 µM”, the “Percent Effect” value worked out at 11.72%.
The same measure, in the same setting: then `OC(CN1CCN(CC2CCCCC2)CC1)c1ccccc1` (stereo not given), with -15.73%; and `Cl.NC(CC1CCCC1)c1ccccc1` (stereo not given), with -30.59%; and `NC(CC1CCCC1)c1ccc(Oc2ccccc2)cc1` (stereo not given), with 101.8%.
For the compound `COc1ccc(CN(Cc2cnc(N)nc2)CC2CCCO2)c(OC)c1.O=C(O)CC(O)(CC(=O)O)C(=O)O` (stereo not given), where the note is “30.3 µM, […]”, the “Percent Effect” value was 5.653%.
For the compound `Cc1cc(NC2CCc3nc(C)nn3C2)n2ncnc2n1` (stereo not given), the “Percent Effect” value (30 µM, 30.03 µM) is recorded as -21.45%.
In the case of `CCc1nc2n(n1)CC(Nc1cc(C)nc3ncnn13)CC2` (stereo not given), where the note is “30 µM, 30.03 µM”, the “Percent Effect” value is -89.04%.
Consider `Cc1nc2n(n1)CC(Nc1cc(C(F)(F)F)nc3ncnn13)CC2` (stereo not given), for which, under “30 µM, 30.03 µM”, the “Percent Effect” value is on record as 53.11%.
Consider `CCCc1cc(NC2CCc3ncnn3C2)n2ncnc2n1` (stereo not given), for which the “Percent Effect” value (30 µM, 30.03 µM) is given as 104.4%.
Same read-out and setting: then `CCCc1cc(NC2CCc3nc(CC)nn3C2)n2ncnc2n1` (stereo not given), with -33.56%; and `CCCc1cc(NC2CCc3nc(C)nn3C2)n2ncnc2n1` (stereo not given), with -21.48%.
Regarding `O=C(NC1CC1)[C@H]1C[C@H]2OCC[C@H]2N(Cc2ccc3ccccc3n2)C1.O=C(O)C(F)(F)F.O=C(O)C(F)(F)F`, the “Percent Effect” value (30.3 µM, […]) is recorded as -259.7%.
For `COC(=O)CCN(C)Cc1cc(Br)cs1`, the “Percent Effect” value (30 µM, 30.03 µM) is given as -12.73%.
On the same count and under the same terms, the figure for `CCOCCC(=O)N1CCc2cccc(S(=O)(=O)N3CCOCC3)c2C1` is -15.51%; for `CS(=O)(=O)c1ccccc1NCc1ccc(Cn2ccnc2)cc1` it is -15.33%.
The same measure, in the same setting: then `CN(Cc1ccccn1)C1CC2(CCN(Cc3cccnc3)CC2)C1.O=C(O)C(F)(F)F.O=C(O)C(F)(F)F.O=C(O)C(F)(F)F`, with -16.66%.
On the same count and under the same terms, then `CNCc1ccc(OCc2ccc3c(c2)OCCO3)cc1.Cl`, with -35.77%; and `CCNCc1ccc(OCc2ccc3c(c2)OCCO3)cc1.Cl`, with -18.34%; and `CCCNCc1ccc(OCc2ccc3c(c2)OCCO3)cc1.Cl`, with 56.18%.
With `Cc1c(C(=O)N2CCCC(n3cccn3)C2)nnn1-c1ccccc1` (stereo not given), the “Percent Effect” value was -41.06% (10 µM) and -3.586% (30.3 µM, […]).
`CNC(=O)CN1CCCC12CCN(Cc1c[nH]cn1)CC2.O=C(O)C(F)(F)F.O=C(O)C(F)(F)F`: for the setting “30 µM, 30.03 µM”, the “Percent Effect” value was -41.63%.
As for `Cc1ccc(-c2ccc(CC3NCCN(C)C3=O)cc2)cc1.Cl` (stereo not given), the “Percent Effect” value (30.3 µM, […]) is recorded as -13.76%.
`COCCN1CCC2(CC1)CC(NC(=O)CC1CC1)c1ccccc1O2.O=C(O)C(F)(F)F` (stereo not given): where the note is “30.3 µM, […]”, the “Percent Effect” value stood at -15.57%.
For `c1ccc(-c2nnc3sc(CCN4CCCC4)nn23)cc1`, where the note is “30 µM, 30.03 µM”, the “Percent Effect” value amounted to -48.79%.
The same measure, in the same setting: then `CCCc1ccc(N2CCN(Cc3nc4ccccc4n3C)CC2)cc1`, with 90.43%; and `CN(Cc1ccccn1)C1COC2(CCN(Cc3cccnc3)CC2)C1` (stereo not given), with -2.463%.
With `CCC1CN(C)c2ccccc2CN1C(=O)CCn1cncn1` (stereo not given), the “Percent Effect” value (30 µM, 30.03 µM) is on record as 12.6%.
On to `Cc1ccc(C2COCCN2C(=O)c2ccc(N(C)C)cc2)o1` (stereo not given), for which the “Percent Effect” value (30 µM, 30.03 µM) is given as 5.525%.
On to `COc1ccc(CN2CCOCC3(CCN(C4CCOCC4)C3)C2)cc1.O=C(O)C(F)(F)F.O=C(O)C(F)(F)F` (stereo not given), for which the “Percent Effect” value (30 µM, 30.03 µM) stood at 20.44%.
As to `Cc1c(CN2CC[C@@H](N3CCC(O)CC3)[C@H](O)C2)[nH]c2ccc(Cl)cc12`, the “Percent Effect” value (30 µM, 30.03 µM) is -14.51%.
In the case of `Cn1cnnc1C1CCN(C(=O)c2cc(-c3ccccc3)on2)CC1`, where the note is “30 µM, 30.03 µM”, the “Percent Effect” value is reported as -50.55%.
Same read-out and setting: the figure for `Cc1cc(S(=O)(=O)NC(C)(C)CN)c(F)cc1F.Cl` is -23.52%; for `CC(C)CCNC(=O)c1csc(NC2CC2)n1` it is 55.59%; for `CCc1ccc(C(O)CN2CCN(c3cccc(OC)c3)CC2)cc1` (stereo not given) it is -8.228%.
Take `Cc1cccnc1NC(=O)C(C)Cn1nc(C(F)(F)F)cc1C` (stereo not given): the “Percent Effect” value (30 µM, 30.03 µM) is given as 53.66%.
Still for that read-out and setting: the figure for `CC(C)c1ncc2c(n1)CN(Cc1cccc3c1OCCO3)CC2` is 65.77%.
In the case of `CCOCC1CN(C(=O)c2cnoc2C)Cc2cnn(C)c21.O=C(O)C(F)(F)F` (stereo not given), for the setting “30.3 µM, […]”, the “Percent Effect” value is given as -5.791%.
Consider `O=C(O)C(F)(F)F.O=C([C@@H]1C[C@@H]2CCN(c3cccc(F)c3)C[C@H]2O1)N1CCCC1`, for which the “Percent Effect” value (30.3 µM, […]) is recorded as -10.13%.
As for `NCC1CN(C(=O)Cn2ncc(N3CCCCC3)cc2=O)CCO1` (stereo not given), under “30.3 µM, […]”, the “Percent Effect” value was 7.872%.
As for `CN1CC[C@]2(CN(CC3CCOCC3)C[C@H]2c2ccccc2)C1=O.O=C(O)C(F)(F)F`, for the setting “30.3 µM, […]”, the “Percent Effect” value is -1.885%.
Turning to `Cc1nc(CN2CCCC(N(C)CCCc3ccccc3)C2)no1` (stereo not given), the “Percent Effect” value (30.3 µM, […]) is -9.572%.

Source of the values: ChEMBL document CHEMBL3988442, “University of Dundee, Small-Polar-MMV Screening Library” (2021).
